Screening data: PubChem BioAssay, several laboratories
In the library only some 4% were active in any assay of this set; here they are far more common.
UGM FP inh: blocks M. tuberculosis UGM enzyme | P9WIQ1 | purified UGM, fluorescence polarization probe displacement | inhibition, % at 10 µM | 320,000 compounds, 0.06% hits | AID 504406; in the data active = inhibition above about 10%, passing the limit was not always enough
Target sequence (P9WIQ1 whole entry, looked up): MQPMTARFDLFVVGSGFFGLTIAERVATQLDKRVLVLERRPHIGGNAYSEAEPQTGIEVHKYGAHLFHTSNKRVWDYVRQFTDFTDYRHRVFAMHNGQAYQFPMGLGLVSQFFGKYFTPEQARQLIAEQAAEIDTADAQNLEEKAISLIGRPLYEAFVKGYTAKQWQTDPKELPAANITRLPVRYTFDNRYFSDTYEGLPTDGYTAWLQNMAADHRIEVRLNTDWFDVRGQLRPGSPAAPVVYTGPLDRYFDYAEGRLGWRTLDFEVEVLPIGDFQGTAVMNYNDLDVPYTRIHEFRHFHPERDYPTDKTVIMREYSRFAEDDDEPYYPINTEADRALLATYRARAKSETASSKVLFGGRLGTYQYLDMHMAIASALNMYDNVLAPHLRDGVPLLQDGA
RecA intein inh: blocks M. tuberculosis RecA intein splicing; P9WHJ3; cell-free RecA intein splicing, fluorescence; inhibition, % (test concentration not listed); 290,000 compounds, 0.75% hits; AID 2221; in the data active = inhibition above about 30%;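 note: 0% = vehicle wells and 100% = reference inhibitor control wells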
Mtb FBA inh: Mtb fructose-bisphosphate aldolase inhibition; inhibition, % at 1 µM; purified M. tuberculosis FBA, fluorescence read-out; 360,000 compounds, 2.3% hits; P9WQA3; in the data active = inhibition above about 27%;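 note: 0% = vehicle and 100% = reference inhibitor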
GDH-TPI counter-1: GDH-TPI coupled enzyme inhibition counter-screen. GDH-TPI coupled enzyme counterscreen, NADH absorbance. 360,000 compounds, 1.2% hits. inhibition, % at 4.8 µM. AID 588335; in the data active = inhibition above about 30%;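 note: 0% = DMSO wells and 100% = wells lacking the enzyme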
Mtb betalactam: beta-lactam sensitization of Mtb H37Rv; M. tuberculosis H37Rv growth with meropenem, percent inhibition; inhibition, % at 25 µM; 330,000 compounds, 0.27% hits; AID 434955;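 note: growth measured after seven days incubation then overnight dye step; 0% = bacteria only wells and 100% = bacteria with antibiotic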
Rv3671c protease: inhibits the M. tuberculosis serine protease Rv3671c | P9WHR9 | inhibition, % at 5.96 µM | 320,000 compounds, 0.048% hits | AID 2606; in the data active = inhibition above about 38%;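 note: extracellular domain of Rv3671c used as enzyme; 0% = enzyme with DMSO and 100% = no enzyme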
Mtb FBA confirm: confirmation of M. tuberculosis fructose-bisphosphate aldolase inhibitors. purified M. tuberculosis FBA, fluorescence read-out. 5,600 compounds, 78% hits. shares compounds with Mtb FBA inh. inhibition, % at 1 µM. AID 651616; in the data active = inhibition above about 27%;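 note: 0% = vehicle wells and 100% = reference inhibitor wells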
GDH-TPI counter-2: GDH-TPI inhibition counter-screen for FBA inhibitors. inhibition, % at 1 µM. shares compounds with Mtb FBA inh. GDH-TPI coupled enzyme counterscreen, fluorescence. 5,600 compounds, 81% hits; in the data active = inhibition above about 10%
GDH-TPI DR: inhibits GDH-TPI coupling enzymes in dose response | AID 652145 | shares compounds with Mtb FBA inh | IC50, µM | GDH-TPI coupled enzyme assay, fluorescence, artifact counterscreen | 170 compounds, 79% hits
Numbers without * were called inactive; i = inactive; / = no result given; + = active, no number. Unless noted, the rule behind the calls is not given here.

SMILES	UGM FP inh	RecA intein inh	Mtb FBA inh	GDH-TPI counter-1	Mtb betalactam	Rv3671c protease	Mtb FBA confirm	GDH-TPI counter-2	others
COc1ccc(/C=C\c2cc(OC)c(OC)cc2CC[N+](C)(C)C)cc1OC	-2	0	34*	21	-1	1	0	-3
CCCCC(=O)Nc1cnc(NC(=O)c2cccs2)cc1C	1	1	0	7	-6	6	/	/
COc1ccc(CNC(=O)c2cccc(S(=O)(=O)N3CCN(C)CC3)c2)cc1	-2	2	-2	-8	-14	5	/	/
CC(=O)c1c(C)oc2c1C(=O)c1ccccc1C2=O	-3	2	0	3	-6	-21	/	/
c1ccc(Nc2cccc3c(Nc4ccccc4)cccc23)cc1	1	16	28*	11	6	7	36*	34*
COc1ccc(C2CC(c3cccc(Br)c3)=NN2c2ccc(S(N)(=O)=O)cc2)cc1 (stereo not drawn)	/	/	102*	15	/	/	42*	31*
COc1ccccc1Oc1coc2c(CN3CCOCC3)c(O)ccc2c1=O	1	-9	80*	8	1	7	+	156*
N#Cc1c(N(CCO)CCO)nc(N)c2c(N)nc3c(c12)CC(=O)N3CC1CCCO1 (stereo not drawn)	-2	-44	37*	20	-9	-2	171*	152*
CCOC(=O)c1nc(N)c(C(=O)OCC)[nH]1	-3	-2	59*	6	-10	3	198*	166*
CC(C)c1nc2cc(Cl)ccc2n(Cc2ccccc2)c1=O	2	10	3	-10	2	2	/	/
O=C(O)c1cccc(COc2cccc3ccccc23)c1	-3	1	0	-2	1	5	/	/
CC(=O)Nc1ccc(S(=O)(=O)Nc2nc3ccccc3nc2Nc2cccc(O)c2)cc1	3	0	75*	25	-2	10	72*	58*
CC(C)=CC(=O)O[C@@H]1Cc2c(ccc3ccc(=O)oc23)OC1(C)C	-4	/	33*	16	-2	3	35*	26*
CCCS(=O)(=O)C/C(N)=N/OC(=O)c1ccccc1Cl	1	6	2	-11	-8	5	/	/
CCNC(=S)Nc1ccc2c(c1)c(=O)n(C)n2-c1cc(C)cc(C)c1	/	/	8	13	/	/	/	/
CCc1c(C)nc(SCC(=O)NNC(=O)Cc2ccc(OC)cc2)[nH]c1=O	1	-1	-1	-5	-1	6	/	/
Cc1ccccc1Cn1c(=O)sc2ccccc2c1=O	1	0	-1	12	-7	-12	/	/
CCCNC(=O)c1cc(C2CCCN(C(=O)c3cc(C(C)(C)C)nn3C)C2)on1 (stereo not drawn)	/	/	3	-5	/	/	/	/
Cc1c(NC(=O)/C=C/c2cn(-c3ccccc3)nc2-c2ccc(F)cc2)c(=O)n(-c2ccccc2)n1C	/	5	-2	15	14	-14	/	/
O=C(Cc1ccc(Cl)cc1)NCc1ccccc1Cl	-1	0	1	2	4	3	/	/
CCCCCCNC(=O)C(C#N)c1nc2ccccc2nc1N1CCCC1 (stereo not drawn)	2	-37	4	5	15	-3	/	/
Cc1cccc(-c2nc(C#N)c(NCC3CCCO3)o2)c1 (stereo not drawn)	-1	-3	34*	-8	-8	7	109*	88*
CCC(CC)NC(=O)Nc1ccc(F)c(Cl)c1	-2	0	-1	7	19	-2	/	/
COc1ccc(-c2cc(=O)[nH]c(=O)[nH]2)cc1	-2	5	-4	17	-3	-2	/	/
CCN(CC)C(=O)[C@H]1C[C@H](CC(=O)NC(C)(C)C)C(=O)N2CCc3c([nH]c4cc(-c5ccco5)ccc34)[C@]12C	/	/	38*	8	/	/	+	140*
SMILES	UGM FP inh	RecA intein inh	Mtb FBA inh	GDH-TPI counter-1	Mtb betalactam	Rv3671c protease	Mtb FBA confirm	GDH-TPI counter-2	others
Cc1ccc(/C=C/C(=O)Nc2ccc(S(=O)(=O)Nc3ncccn3)cc2)cc1	-2	-2	5	17	2	9	/	/
COc1ccc(Nc2nnc(SC(C)C(=O)NC3CC3)s2)cc1 (stereo not drawn)	-1	/	-2	3	2	6	/	/
CN(C(=O)c1ccncc1)c1nnc(-c2ccccn2)s1	-1	-3	48*	-3	-10	4	146*	133*
O=C1N(CCCN2C(=O)C3(OCCO3)c3ccccc32)c2ccccc2C12OCCO2	0	1	-4	-12	0	-11	/	/
O=C(/C=C/c1ccc(Cl)c(C(F)(F)F)c1)N1CCN(c2ccccn2)CC1	0	3	93*	5	1	-13	143*	129*
CCCOc1ccc2oc(=O)c3c(c2c1)CCCN3C(=O)CN1CCN(C(=O)c2ccco2)CC1	0	-3	/	/	-5	0	/	/
COCCN1CC(O)=C(c2nc3ccccc3c(=O)[nH]2)C1=N	1	-1	46*	20	-9	-4	/	+
COc1ccc(NC2CCCN(C(=O)CCN3CCCC3=O)C2)cc1OC (stereo not drawn)	1	-1	0	-5	-6	3	/	/
O=C1/C(=C\c2ccc([N+](=O)[O-])cc2)CCc2ccccc21	2	/	1	16	-3	2	/	/
COc1ccc2[nH]c(C)cc(=O)c2c1	-1	-2	13	7	-12	0	/	/
Nc1nnc(/C=C/c2ccccc2Cl)s1	2	-1	28*	6	64	1	15	0	GDH-TPI DR=3.9*
O=C(COC(=O)c1ccccc1NCc1ccco1)Nc1ccc2c(c1)OCO2	2	0	45*	12	1	-4	64*	50*
Cc1cc2nn(-c3ccc(Cl)cc3)nc2cc1N	-2	21	41*	7	-7	-10	111*	97*
CCN(CC)CCNc1cc(C)c(C#N)c2nc3ccccc3n12	2	-193	86*	13	-3	-12	24	16*
CCSc1n[nH]c2nc3c(c(=O)n12)C1(CCCC1)Cc1ccccc1-3	1	-25	28*	4	7	9	-2	-4
Cc1cc(Nc2c(C)n(C)n(-c3ccccc3)c2=O)n2c(nc3ccccc32)c1C#N	-2	-2	0	-3	9	-2	/	/
Brc1cccc(CNCC2CCCO2)c1 (stereo not drawn)	-2	-1	-1	1	-5	3	/	/
